Assay results published in PubChem BioAssay (NCI).
This is part of a sample that, as a whole, favours compounds with a hit. Of some 79,000 tested, about 15% had one in any assay. The source made the active and inactive calls. Cut-off read from the data, not from the text of the source: active = growth inhibition above about 70%; inactive = the rest.

Key:
[1] = NCI Yeast Anticancer Drug Screen. Data for the rad52 strain (AID 147);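 note: 0% = growth of vehicle-treated control cultures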; settings: S. cerevisiae rad52 mutant growth inhibition, hits give high values
Method in brief: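 Growth of repair-deficient yeast cells was compared between compound-treated and vehicle-treated cultures to give percent inhibition.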

[2] = NCI Yeast Anticancer Drug Screen. Data for the wt1 strain (AID 149);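 note: 0% = growth of vehicle-treated wt1 cultures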; settings: S. cerevisiae wt1 strain (SPY 50644) growth inhibition, hits give high values
Method in brief: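 The wt1 strain was treated with compounds, and growth was compared with vehicle-treated cultures to give inhibition.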

[3] = NCI Yeast Anticancer Drug Screen. Data for the rad50EPP+ strain (AID 151);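 note: 0% = growth of vehicle-treated control cultures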; settings: S. cerevisiae rad50 mutant strain, hits give high values
Method in brief: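 Measured: growth inhibition of rad50EPP+ yeast. Reference: vehicle-treated controls. Screen uses strains with defined genetic alterations in DNA damage repair or cell cycle control.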

[4] = NCI Yeast Anticancer Drug Screen. Data for the mgt1 strain (AID 153); settings: S. cerevisiae mgt1 mutant growth inhibition, hits give high values
Method in brief: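 Compounds were applied to mgt1 mutant yeast, and growth was then compared against vehicle-treated control cultures to give percent inhibition.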

[5] = NCI Yeast Anticancer Drug Screen. Data for the rad50 strain (AID 155);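 note: 0% = growth of vehicle-only cultures of the same strain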; settings: S. cerevisiae rad50 strain growth inhibition, hits give high values
Method in brief: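 Cells are treated with compound, grown, and their growth is then scored against vehicle-only cultures of the same repair-deficient yeast strain.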

[6] = NCI Yeast Anticancer Drug Screen. Data for the mec2-1 strain (AID 157); settings: S. cerevisiae mec2-1 strain, hits give high values
Method in brief: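 Compounds were applied to mec2-1 yeast cells. Their growth was then compared with that of vehicle-treated cultures to give growth inhibition.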

[7] = NCI Yeast Anticancer Drug Screen. Data for the rad14 strain (AID 159);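 note: 0% = growth of vehicle-treated control cultures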; settings: S. cerevisiae rad14 strain growth inhibition, hits give high values
Method in brief: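 Readout: yeast growth inhibition, referenced to vehicle-only cultures. Strain bears a defined alteration in DNA damage repair.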

[8] = NCI Yeast Anticancer Drug Screen. Data for the sgs1 mgt1 strain (AID 161);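 note: 0% = growth of cultures given vehicle only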; settings: S. cerevisiae sgs1 mgt1 strain, hits give high values
Method in brief: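 Compounds are added to genetically altered yeast, and growth is compared with cultures given vehicle alone to give percent inhibition.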

[9] = NCI Yeast Anticancer Drug Screen. Data for the CLN2oe strain (AID 163);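 note: 0% = growth of vehicle-only control cultures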; settings: S. cerevisiae CLN2oe strain, hits give high values
Method in brief: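 Cells of an engineered yeast line with disturbed cell-cycle regulation are treated with compound. Inhibition of growth is then calculated relative to the vehicle-treated reference.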

[10] = NCI Yeast Anticancer Drug Screen. Data for the cln2 rad14 strain (AID 165);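 note: 0% = growth equal to vehicle treated cultures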; settings: S. cerevisiae cln2 rad14 strain, hits give high values
Method in brief: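 Strain: cln2 rad14 yeast, altered in cell cycle control and DNA damage repair. Read-out: growth inhibition vs vehicle.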

[11] = NCI Yeast Anticancer Drug Screen. Data for the bub3 strain (AID 167); settings: S. cerevisiae bub3 mutant strain, hits give high values
Method in brief: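 Part of a panel of yeast mutants defective in DNA damage repair or cell cycle regulation. Each strain is grown with compound, and inhibition is calculated relative to solvent-treated cultures.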

[12] = NCI Yeast Anticancer Drug Screen. Data for the wt2 strain (AID 169);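 note: 0% = growth of vehicle-treated yeast cultures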; settings: S. cerevisiae wt2 strain growth inhibition, hits give high values
Method in brief: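 Growth of compound-treated yeast is measured and expressed as inhibition relative to vehicle-only controls.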

[13] = NCI Yeast Anticancer Drug Screen. Data for the sgs1 strain (AID 173);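 note: 0% = growth of vehicle-only control cultures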; settings: S. cerevisiae sgs1 mutant, hits give high values
Method in brief: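 Strain with an altered DNA repair or cell cycle pathway exposed to compound. Growth then measured. Value = inhibition versus vehicle control.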

[14] = NCI Yeast Anticancer Drug Screen. Data for the mlh1 rad18 strain (AID 175); settings: S. cerevisiae mlh1 rad18 strain growth inhibition, hits give high values
Method in brief: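 A repair-deficient yeast strain is exposed to test compound, and growth is scored relative to vehicle-treated controls.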

[15] = NCI Yeast Anticancer Drug Screen. Data for the rad18 strain (AID 177); settings: S. cerevisiae rad18 mutant growth inhibition, hits give high values
Method in brief: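 DNA-repair-defective yeast; compound treatment; growth inhibition scored against vehicle.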

[16] = NCI Yeast Anticancer Drug Screen. Data for the mlh1 strain (AID 171);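 note: 0% = growth of vehicle-treated control cultures of the same strain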; settings: S. cerevisiae mlh1 strain growth inhibition, hits give high values
Method in brief: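 Test agents were incubated with yeast bearing a defined DNA damage repair or cell cycle control alteration; values are growth inhibition normalised to vehicle-treated cultures.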

[17] = at 5.0 µM (retest, dose inferred, filed as 0.5)
[18] = at 50.0 µM (retest, dose inferred, filed as 5.0)

Measured: growth inhibition

O=C(/C=C/c1ccsc1)c1cccs1
active: [1]; at 100.0 µM 82% | [3]; at 100.0 µM 95% | [4]; at 100.0 µM 92% | [5]; at 100.0 µM 92% | [6]; at 100.0 µM 98% | [7]; at 100.0 µM 87% | [9]; at 100.0 µM 84% | [11]; at 100.0 µM 97% | [12]; at 100.0 µM 85% | [13]; at 100.0 µM 83% | [15]; at 100.0 µM 84%
inactive: [1]; at 1.2 µM -16% | [1]; at 3.7 µM -18% | [1]; at 11.0 µM -9% | [1]; at 33.0 µM -12% | [2]; at 1.2 µM -33% | [2]; at 3.7 µM -41% | [2]; at 11.0 µM -35% | [2]; at 33.0 µM -35% | [2]; at 100.0 µM 17% | [3]; at 1.2 µM 5% | [3]; at 3.7 µM 11% | [3]; at 11.0 µM 21% | [3]; at 33.0 µM 54% | [4]; at 1.2 µM 3% | [4]; at 3.7 µM -2% | [4]; at 11.0 µM -4% | [4]; at 33.0 µM 10% | [5]; at 1.2 µM 21% | [5]; at 3.7 µM 19% | [5]; [17] -15% | [5]; at 11.0 µM 22% | [5]; at 33.0 µM 27% | [5]; [18] 11% | [5]; at 50.0 µM 46.6% | [6]; at 1.2 µM -3% | [6]; at 3.7 µM -7% | [6]; [17] 4% | [6]; at 11.0 µM -2% | [6]; at 33.0 µM 8% | [6]; [18] 11% | [6]; at 50.0 µM 19.9% | [7]; at 1.2 µM 3% | [7]; at 3.7 µM 0% | [7]; at 11.0 µM -8% | [7]; at 33.0 µM 9% | [8]; [17] -1% | [8]; [18] 33% | [8]; at 50.0 µM 66.6% | [9]; at 1.2 µM 4% | [9]; at 3.7 µM 14% | [9]; at 11.0 µM 3% | [9]; at 33.0 µM 5% | [10]; [17] 37% | [10]; [18] 42% | [10]; at 50.0 µM 4.55% | [11]; at 1.2 µM 1% | [11]; at 3.7 µM 28% | [11]; [17] -11% | [11]; at 11.0 µM 11% | [11]; at 33.0 µM 23% | [11]; [18] 66% | [11]; at 50.0 µM 15.2% | [12]; at 1.2 µM -24% | [12]; at 3.7 µM -36% | [12]; at 11.0 µM -31% | [12]; at 33.0 µM -29% | [13]; at 1.2 µM -15% | [13]; at 3.7 µM -23% | [13]; at 11.0 µM -24% | [13]; at 33.0 µM -17% | [14]; [17] -9% | [14]; [18] 69% | [14]; at 50.0 µM 44.6% | [15]; at 1.2 µM -3% | [15]; at 3.7 µM -5% | [15]; at 11.0 µM -12% | [15]; at 33.0 µM -6%

O=C1C(=O)c2cccc([N+](=O)[O-])c2-c2ccccc21
active: [1]; at 33.0 µM 99% | [1]; at 100.0 µM 97% | [2]; at 33.0 µM 100% | [2]; at 100.0 µM 98% | [3]; at 33.0 µM 99% | [3]; at 100.0 µM 98% | [4]; at 33.0 µM 99% | [4]; at 100.0 µM 98% | [5]; at 33.0 µM 99% | [5]; [18] 98% | [5]; at 50.0 µM 98.5% | [5]; at 100.0 µM 96% | [6]; at 33.0 µM 99% | [6]; [18] 99% | [6]; at 50.0 µM 99.2% | [6]; at 100.0 µM 97% | [7]; at 33.0 µM 99% | [7]; at 100.0 µM 98% | [8]; [18] 99% | [8]; at 50.0 µM 98.9% | [9]; at 33.0 µM 99% | [9]; at 100.0 µM 98% | [11]; at 33.0 µM 99% | [11]; [18] 98% | [11]; at 50.0 µM 98.8% | [11]; at 100.0 µM 99% | [12]; at 33.0 µM 99% | [12]; at 100.0 µM 98% | [16]; at 33.0 µM 99% | [16]; at 100.0 µM 98% | [14]; [18] 98% | [14]; at 50.0 µM 98.8% | [15]; at 33.0 µM 99% | [15]; at 100.0 µM 98%
inactive: [1]; at 1.2 µM 6% | [1]; at 3.7 µM -4% | [1]; at 11.0 µM 37% | [2]; at 1.2 µM 2% | [2]; at 3.7 µM 20% | [2]; at 11.0 µM 18% | [3]; at 1.2 µM -2% | [3]; at 3.7 µM -14% | [3]; at 11.0 µM 24% | [4]; at 1.2 µM 2% | [4]; at 3.7 µM -2% | [4]; at 11.0 µM 6% | [5]; at 1.2 µM -78% | [5]; at 3.7 µM -4% | [5]; [17] 19% | [5]; at 11.0 µM 55% | [6]; at 1.2 µM 5% | [6]; at 3.7 µM 9% | [6]; [17] 31% | [6]; at 11.0 µM 10% | [7]; at 1.2 µM 11% | [7]; at 3.7 µM 20% | [7]; at 11.0 µM 62% | [8]; [17] 31% | [9]; at 1.2 µM -6% | [9]; at 3.7 µM -5% | [9]; at 11.0 µM -1% | [11]; at 1.2 µM 32% | [11]; at 3.7 µM 35% | [11]; [17] 53% | [11]; at 11.0 µM 47% | [12]; at 1.2 µM 30% | [12]; at 3.7 µM 47% | [12]; at 11.0 µM 66% | [16]; at 1.2 µM -3% | [16]; at 3.7 µM -1% | [16]; at 11.0 µM 3% | [14]; [17] 37% | [15]; at 1.2 µM 1% | [15]; at 3.7 µM 6% | [15]; at 11.0 µM 15%

C1=CCN([B-](c2ccccc2)[C+]2CCCCC2)C=C1
inactive: [1]; at 1.2 µM -3% | [1]; at 3.7 µM -4% | [1]; at 11.0 µM 1% | [1]; at 33.0 µM 58% | [2]; at 1.2 µM -1% | [2]; at 3.7 µM -2% | [2]; at 11.0 µM 1% | [2]; at 33.0 µM 64% | [3]; at 1.2 µM -3% | [3]; at 3.7 µM -4% | [3]; at 11.0 µM -3% | [3]; at 33.0 µM 2% | [3]; at 100.0 µM 22% | [4]; at 1.2 µM -2% | [4]; at 3.7 µM -1% | [4]; at 11.0 µM 0% | [4]; at 33.0 µM 44% | [5]; at 1.2 µM -3% | [5]; at 3.7 µM -49% | [5]; [17] -2% | [5]; at 11.0 µM 16% | [6]; at 1.2 µM -1% | [6]; at 3.7 µM -2%
active: [1]; at 100.0 µM 98% | [2]; at 100.0 µM 98% | [4]; at 100.0 µM 99% | [5]; at 33.0 µM 70% | [5]; [18] 86% | [5]; at 50.0 µM 98.9% | [5]; at 100.0 µM 99%
